# From the supplement of paper PMC11417369
# ± gives the standard deviation of the averaged measurements. Over roughly 25,000 sequences, “ln(normalized median fluorescence intensity)” has its median near 7.9; the highest 2% begin near 11. This is one part of a sample in which the highest values are shown more often than they occur.
# Tested on: PfAP2-I AP2 domain 3 (GST-tagged)
# Assay: gcPBM binding intensity (ln(normalized median fluorescence intensity)); higher = stronger DNA binding
# Procedure, shortened: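 Binding intensity is the highest Masliner-normalised natural-log median intensity over replicate spots in either probe orientation. To obtain it, GST-tagged P. falciparum DNA-binding domains made in E. coli were incubated for 1 h on an Agilent 4 × 180k array of primer-extended double-stranded 36-bp intergenic genomic probes plus negative controls. Detection used Alexa488 anti-GST antibody with scanning at 488 nm.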
row,Sequence,gcPBM binding intensity (ln)
1,AATATAATATAATGCACACATAAAAAAAAAAAAATC [CACACA_site1303],11 ± 0.64
2,AAAATTATAATAATATGTACTTAAAAAATTTATATA [XGTACX_site632],7.54 ± 0.2
3,AAAATTTAATATAATGCACACATAAAAAAAAAAAAT [CACACA_site8425],11.1 ± 1
4,ATATTTATTTATATGTGTACTTATGTTTATATAAAA [XGTACX_site4250],8.02 ± 0.21
5,ACGTACTGCCCTAAAGTGCATATATAATATAAACGA [GTGCAC_site9911],10.1 ± 0.34
6,ATCAAAAATATAAAAAATATAAACAATTTATTATCA [CACACA_negctrl_site768],7.32 ± 0.47
7,GAAAGAAGCATAAATGTACACACATATTTATATATT [CACACA_site8368],7.74 ± 0.4
8,AGAAGAAAAGTAAAAAGTACATTATTCATGGCCTAT [XGTACX_site5601],7.46 ± 0.7
9,TTGTATTAAAATCAAGTGCATATAATTTAAGTTCAT [GTGCAC_site9495],9.54 ± 0.042
10,GTCAACTTGTGATAAGTGCATATATATAATAAAATG,9.875 ± 0.078
11,ATATAAATATATTGCACACACAATTATTATTATTAT [CACACA_site7147],10.1 ± 0.45
12,GTATAAAAGTAACTAGTGCATTACATATGAATAAAA,11.4 ± 0.6
13,GGTTATAACCCACATGCACACGTAAATAAATATTAT [CACACA_site5992],8.77 ± 0.3
14,TCAATTTGGAACGGTATGCACTAATTTTATATTTTT,9.02 ± 0.19
15,CTTTGTAGTATATTAACACACAACTGTTTATAATAT [CACACA_site6038],7.77 ± 0.54
16,AATAATCTATATTGTACACACAAAATGGGAAAAAAA [CACACA_site6969],8.11 ± 0.73
17,AAAAAAAAAAAAAGTGCACACTTTTAATATAAATAT [CACACA_site3314],10 ± 0.35
18,TAAAATAAAAATATAGTGCACAGATTTTGATATTTT [GTGCAC_site9696],11.2 ± 0.23
19,ATAATTATTAATATAGTGCATTGGCATAATAATATA [GTGCAC_site9810],9.89 ± 0.2
20,ATAAATAAGATACGTACACACATATACAAAATATAC [CACACA_site3661],8.14 ± 0.26
21,TATATACCACATTGTTGTACGACACATTTACATTTT [XGTACX_site8370],8.21 ± 0.57
22,GTGTTAAATTTTTGAACATGCAAGTTTTATTATTGA [TGCATGCA_site478],7.58 ± 0.56
23,TTTTTTTTGATATATACACACAATAAATAAATATAA [CACACA_site7400],7.78 ± 0.39
24,TATTAATATATAGTAGTGCAATAAAGATATACTGAA,10.9 ± 0.58

row,Sequence,gcPBM binding intensity (ln)
1,TCCGCATGTACATGGGTGCACATAACACCCATTTAA [GTGCAC_site9881],10.4 ± 0.44
2,ATATATCATATTATAGTGCATTTATAATAATATTAT,10.8 ± 0.13
3,AATGTCCTTATTTGCACACACACATATAAGAAATTT [CACACA_site3186],9.91 ± 0.23
4,TATACATATGTATGCACACATACATACACATAGAAT [CACACA_site3480],8.8 ± 0.13
5,TATAAAAAAAAAAAATATATATATATATAAATATAA [TGCATGCA_negctrl_site367],7.28 ± 0.37
6,GTATTCATGCTAAAGGTGCAATAATTTTTATAATAA [GTGCAC_site9603],11.5 ± 0.61
7,AAAAATAAAAAAAAATTAAAATATATATATTTTGTT [TGCATGCA_negctrl_site102],7.49 ± 0.67
8,CATATAAGACAAAAGGTGCAATTTTAATGCTTTTAT [GTGCAC_site9432],9.99 ± 0.071
9,ATATATATATATATGGTGCATGAAAATTTACTTTGA,10.11 ± 0.085
10,CAATTTTACTCATAAACACACATATATATGTTATTA [CACACA_site3152],7.66 ± 0.53
11,AAAACACAATTTATTACACACATATATTATAGATTA [CACACA_site6780],7.61 ± 0.68
12,TTAATTAATTTTTCAGTGCAAATAAAAAATATTTAA,10.4 ± 0.64
13,TGTATGTTTGGGTGCACACATAAATATTATATATAG [CACACA_site3397],10.5 ± 0.57
14,TATATAAATTTAATAACACACATATAAAAATGAATT [CACACA_site2366],7.61 ± 0.55
15,CCTATCCAGACATATACACACATATCTATTTATATA [CACACA_site5001],8.01 ± 0.57
16,ATTTATAATGATTTTTTTAGTAATCTTGTTATTTTT [XGTACX_negctrl_site373],7.38 ± 0.54
17,CATATAAATATTTGTGCACACAATTATTAATAATTA [CACACA_site3884],11.3 ± 0.23
18,TATAAATCTATAAATGCACACAAGGGAAGAAAAACG [CACACA_site2965],9.46 ± 0.26
19,TTTTTTGTTATGCGGGTGCATATAATAATGTGATGA,10.9 ± 0.89
20,ATGTTATTAATAATTGCACACATTTTTTTTTTTTTT [CACACA_site3920],9.12 ± 0.23
21,TGAATTTAGATATATACACACAAAAGTATATACAAT [CACACA_site2804],7.53 ± 0.54
22,AATGAATATAGTACTGAATGTAATTTAAGGTTTTCC [CACACA_negctrl_site1548],7.53 ± 0.68
23,CCATATCTTTTTTGCACACACTACAATAAAACAAAA [CACACA_site4995],9.95 ± 0.2
24,CCGTACAATTTTGTCACACATAAAATACTTATGTAT [CACACA_site4871],7.66 ± 0.51

row,Sequence,gcPBM binding intensity (ln)
1,ATATGTACGCAAGGTGCACACTGGTGCATTAAAAAA [CACACA_site1801],12.1 ± 0.21
2,GGATTATTTATAGGAGTGCATACATATATATATATA [GTGCAC_site9454],9.76 ± 0.071
3,TATGTGTGACAAAATTGTACGGTCTCTTTATTTTGT [XGTACX_site2679],7.72 ± 0.54
4,TTTAACTTTTATATAACACACATATTGTAATTATGT [CACACA_site6486],7.92 ± 0.33
5,TGATTCAATTTATGCACACTAAAAATTAATTATATT [CACACA_site271],9.65 ± 0.23
6,TATATATATTCTTTAAAACACACGTAAAGAAGAATT [CACACA_site2718],7.94 ± 0.62
7,TTGCATTAATTTATGTGTACATATAAATTTTTATTT [XGTACX_site3060],8.21 ± 0.15
8,AATATAATATAATGCACACATAAACAAAAAAAAAAT [CACACA_site1304],10.9 ± 0.96
9,TTATATTAATTTTGTTGTACTATTTGTGCATTAAAT [XGTACX_site4790],11.1 ± 0.78
10,ACTTTTATTCGCTTACGTACATATATTATATATTAT [XGTACX_site4459],8.75 ± 0.55
11,TCATAAACATTATGCACACAAAAATAAAAAAAAATA [CACACA_site1115],9.8 ± 0.56
12,GTTATAATTGAACTAGTGCATAAATATATTTTAATT [GTGCAC_site9851],11.1 ± 0.45
13,TACAGAAATTTATATATATATATATATATATATATA [XGTACX_negctrl_site209],9.39 ± 0.54
14,AAATTTGGCAAACACACACACACACCCACAGAGACA [CACACA_site4490],8.305 ± 0.021
15,TGAAAAATGTAATGCTCACACATATATATATATATA [CACACA_site5213],9.41 ± 0.24
16,AATATAATATATTGCACACAAAAAGTGAATTATTCT [CACACA_site1684],10.2 ± 0.4
17,ACTTTTTATTTTTTACTATATATATATATATATATG [TGCATGCA_negctrl_site463],8.31 ± 0.44
18,TATATATAAATATATACACACATGAAAATAAATAAA [CACACA_site2514],7.67 ± 0.45
19,TTATTATTATATGAATGTACTTAAAAATACATTTTG [XGTACX_site2959],7.43 ± 0.49
20,TTTTTCCTATTTTTAGTGCACATATAAATAAATAAA [GTGCAC_site9821],11.6 ± 0.23
21,TTTGATAAATTATACACACACAATATATATAAAATA [CACACA_site2023],7.72 ± 0.51
22,TTTTATGCATGTGAAGTGCAAAATAAAAAATAAAAT [GTGCAC_site9612],10.8 ± 0.4
23,TTGTTTGATATCTTTGTCACGAAAAAAATATATATA [GTGCAC_negctrl_site54],7.83 ± 0.64
24,ATATATAATTCCCAAGTGCATTTATTTTAATTATTA,10.2 ± 0.12

row,Sequence,gcPBM binding intensity (ln)
1,TTTTATGTTCTTAATGCACACTTATAAGTATCTTAT [CACACA_site4895],11.4 ± 0.72
2,TTTCCAATTAGTTTTGCATGTTGAAAAAATGTTGGA [TGCATGCA_site1035],7.71 ± 0.52
3,CTTAAAATATATTTAGTGCATATACTAATATATTAT,10.2 ± 0.45
4,GTTGTGTAATTCGTAACACACATAAAATATATATAA [CACACA_site6059],7.76 ± 0.48
5,ATATTTTATGTAAAGGTGCAAAACAACATTAAAAAA,10.9 ± 0.47
6,ACCAATAAATATTTGGTGCATACATATATATATATA,10.31 ± 0.064
7,ATAAAAATAAAAAGTGTGCACACAAAAATATATATA [GTGCAC_site9931],9.96 ± 0.33
8,TTTGTGTATATAACAGTGCAATATTATAAATATAAA [GTGCAC_site9750],10.5 ± 0.51
9,AATATTTATAAATTTACACACACACCGGTGAACATA [CACACA_site8579],7.79 ± 0.57
10,ATAAATCCATGGGTAGTGCGCATTTTTTTTTTTTTT [GTGCAC_site9732],9.09 ± 0.41
11,AGTAGGCATATTGGTTGTACAAAAAAATTATGCACC [XGTACX_site8925],11.2 ± 0.61
12,ACATATTATTCAAGTGCACACTTTATATTTATGATT [CACACA_site3295],9.715 ± 0.035
13,TTGTGTAAATGTTAAGTGCATTTGGTAAAATATAAA [GTGCAC_site9699],9.51 ± 0.11
14,AAAAAAAAAATTTTCGTGCACATAAGAAAATTTAAA [GTGCAC_site9788],10.3 ± 0.16
15,TATATAGATATGATAGTGCATTTTTAGAAAACATAA [GTGCAC_site9962],9.44 ± 0.14
16,TAATTATTCTATTAAGTGCATATATTTTTAAAAAGA,9.89 ± 0.3
17,CTCATAGTTGGGTGCACACAAAAAATTAAAAAAATA [CACACA_site3032],11.1 ± 0.81
18,AATATTTTATATGTAGTGCATTACTATAGGATTTAT [GTGCAC_site9424],11.4 ± 0.74
19,AAAAAATAGAATATAAAAATAAAGGAATTAAATTAA [XGTACX_negctrl_site420],7.33 ± 0.75
20,AAGTATTATTTTTATGCATGTGAAGTGCAAAATAAA [TGCATGCA_site198],11 ± 0.43
21,ATTTATATATATATAGGTACACATATTTATATATAA [XGTACX_site8487],7.58 ± 0.41
